Rows were chosen to be rich in hits. Some 3.1% of all compounds tested hit in one or more screens of this group.
MBD2 DNA inh = blocks human MBD2 binding to methylated DNA. actives 0.31% (n = 370,000). TR-FRET, MBD2 binding to methylated oligonucleotide. inhibition, % at 4.4 µM. Q9UBB5; in the data active = inhibition above about 13%
Target sequence (Q9UBB5 whole entry, looked up): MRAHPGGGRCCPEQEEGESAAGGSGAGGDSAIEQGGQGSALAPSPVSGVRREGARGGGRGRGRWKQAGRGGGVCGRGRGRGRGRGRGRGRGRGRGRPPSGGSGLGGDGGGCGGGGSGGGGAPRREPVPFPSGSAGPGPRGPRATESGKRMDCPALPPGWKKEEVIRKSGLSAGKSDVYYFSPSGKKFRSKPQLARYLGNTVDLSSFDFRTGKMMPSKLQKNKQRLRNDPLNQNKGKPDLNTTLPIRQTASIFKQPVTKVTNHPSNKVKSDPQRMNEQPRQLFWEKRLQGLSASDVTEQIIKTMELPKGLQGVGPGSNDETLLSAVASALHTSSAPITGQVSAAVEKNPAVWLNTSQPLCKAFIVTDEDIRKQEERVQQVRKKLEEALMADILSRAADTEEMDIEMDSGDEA
Neddyl block = inhibitors of human cullin neddylation; AID 651699; actives 0.58% (n = 360,000); TR-FRET cullin neddylation, biochemical; calls only at 25 µM; in the data active = inhibition above about 36%
Rin1-Abl PPI inh = human Rin1-Abl interaction inhibition | P00519+Q13671 | TR-FRET Rin1/Abl binding, biochemical | inhibition, % at 7.35 µM | actives 0.4% (n = 360,000); in the data active = inhibition above about 5%, passing the limit was not always enough
UHRF1 binding = UHRF1 methyl-DNA binding inhibition | inhibition, % at 4.4 µM | AID 687016 | actives 0.75% (n = 370,000) | Q96T88 | UHRF1 binding to methylated oligo, TR-FRET; in the data active = inhibition above about 21%;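 also: UHRF1 SRA domain binding a hemimethylated CpG hairpin DNA probe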
LEDGF integ inh = blocks HIV-1 LEDGF/p75-dependent DNA integration; inhibition, % at 3.7 µM; TR-FRET IN-LEDGF/p75 DNA integration, Eu/Cy5; actives 0.64% (n = 370,000);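 active = inhibition above the screen-wide mean plus 3 SD, cut at about 13% in these data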;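 also: signal is the Cy5 over europium emission ratio at 671 and 618 nm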
proKLK7 act = activates the human kallikrein-7 zymogen. P49862. purified proKLK7, EDANS-DABCYL substrate fluorescence; 100% is mature enzyme control, 0% vehicle. activation, % at 7 µM. actives 0.9% (n = 370,000). AID 652039;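 active = activation above the mean of all tested compounds plus 3 SD, computed per campaign excluding outliers beyond control limits, cut at about 13% in these data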
Target sequence (P49862 whole entry, looked up): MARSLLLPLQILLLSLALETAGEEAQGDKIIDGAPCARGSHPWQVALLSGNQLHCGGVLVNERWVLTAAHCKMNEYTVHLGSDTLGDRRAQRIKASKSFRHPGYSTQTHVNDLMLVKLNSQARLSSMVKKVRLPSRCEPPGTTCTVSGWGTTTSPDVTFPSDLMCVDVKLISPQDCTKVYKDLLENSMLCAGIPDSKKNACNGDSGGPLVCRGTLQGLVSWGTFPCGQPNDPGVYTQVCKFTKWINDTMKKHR
IN multimer up = HIV-1 integrase multimerization activation, counter-screen. activation, % at 7.7 µM. shares compounds with LEDGF integ inh. actives 17% (n = 2,000). AID 1053131. TR-FRET HIV-1 integrase multimerization, biochemical; in the data active = activation above about 8.9%
TR-FRET interf = optically interferes with TR-FRET readout in LEDGF counter-screen | shares compounds with LEDGF integ inh | AID 1053135 | TR-FRET optical interference counterscreen, HIV-1 IN multimerization | inhibition, % at 7.7 µM | 2,000 tested, under 10 active;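 active = inhibition above the mean over all tested compounds plus 3 SD, which no compound reached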
IN-LEDGF confirm = LEDGF/p75-dependent HIV-1 integration inhibition, confirmation; TR-FRET LEDGF/p75-dependent HIV-1 integration, biochemical; shares compounds with LEDGF integ inh; AID 1053136; actives 36% (n = 2,000); inhibition, % at 3.7 µM; in the data active = inhibition above about 14%
Each line names hits and unclear results; the compound was inactive in the other large screens (follow-up assays come after a bar, where shown).

COc1ccc(C(=O)N2CCC2)cc1S(=O)(=O)NCc1ccc(Cl)cc1	none
CCOC(=O)c1cc2sccc2n1CC(=O)N1CCCC1	none
NNC(=O)c1oc2nc(-c3ccco3)cc(-c3ccco3)c2c1N	LEDGF integ inh 64 | IN multimer up 11 | TR-FRET interf inactive | IN-LEDGF confirm inactive
CCOC(=O)Nc1sc(C)c(C)c1C(N)=O	none
C/C(C=Nn1c(-c2ccc(F)cc2)n[nH]c1=S)=C/c1ccco1	LEDGF integ inh 15 (no result: Neddyl block, Rin1-Abl PPI inh) | IN multimer up inactive | TR-FRET interf inactive | IN-LEDGF confirm inactive
CN(CC(=O)Nc1ccc(F)cc1)C(=O)c1ccc(OCc2ccccc2)cc1	none
Cc1ccc(NC2=CC(=O)C(=O)c3ccccc32)cc1	LEDGF integ inh 23 | IN multimer up 9.0 | TR-FRET interf inactive | IN-LEDGF confirm 40
CCCCCOC(=O)CC(C(=O)OCCCCC)N1CCCCC1 (configuration not stated)	LEDGF integ inh 14 | IN multimer up inactive | TR-FRET interf inactive | IN-LEDGF confirm inactive
COc1c(O)cc2c(c1O)[C@@H]1O[C@H](CO)[C@@H](O)[C@H](O)[C@H]1OC2=O	none
CCOc1ccc2nc(NC(=S)N(C)C)sc2c1	LEDGF integ inh 14 | IN multimer up inactive | TR-FRET interf inactive | IN-LEDGF confirm inactive
O=C1CN(C(=O)COc2ccc(F)cc2Cl)c2ccccc2N1	LEDGF integ inh 23 | IN multimer up inactive | TR-FRET interf inactive | IN-LEDGF confirm inactive
CCOc1ccc(C=Nc2cccc3ncccc23)cc1	none
O=C(OCC(=O)N1CCCC1=O)c1ccc(Cl)cc1[N+](=O)[O-]	none
Cc1cc(NC2=CC(=O)C(=O)c3ccccc32)no1	LEDGF integ inh 16 | IN multimer up inactive | TR-FRET interf inactive | IN-LEDGF confirm 52
CO/N=C(\C(=O)N[C@@H]1C(=O)N2C(C(=O)O)=C(COC(N)=O)CS[C@H]12)c1ccco1	UHRF1 binding 25, LEDGF integ inh 14 | IN multimer up inactive | TR-FRET interf inactive | IN-LEDGF confirm 16
CCCc1cc(=O)oc2cc(OCC(=O)NCC3CCC(C(=O)O)CC3)ccc12 (configuration not stated)	LEDGF integ inh 33 | IN multimer up inactive | TR-FRET interf inactive | IN-LEDGF confirm inactive
CN(Cc1ccccc1)c1cc2c(c3c1ccn3C)C1CCC2C1 (configuration not stated)	LEDGF integ inh 52 | IN multimer up inactive | TR-FRET interf inactive | IN-LEDGF confirm inactive
Cc1noc(NS(=O)(=O)c2ccc(NC(=O)C(F)(F)C(F)(F)C(F)(F)F)cc2)c1C	none
Cc1cccn2c(=O)c3cc(C(=O)N4COCC4(C)C)sc3nc12	none (not shown: Neddyl block)
Cc1ccc(C)c(OCCC(=O)OCC(=O)c2c(N)n(C)c(=O)n(C)c2=O)c1	LEDGF integ inh 24 | IN multimer up inactive | TR-FRET interf inactive | IN-LEDGF confirm inactive
CC(C)(C)C(=O)NCc1ccc(C(=O)CSc2nnc3n2CCCCC3)s1	none
CCOc1cccc(=O)c2c(C)n(Cc3ccco3)c(C)c12	LEDGF integ inh 31.0 | IN multimer up inactive | TR-FRET interf inactive | IN-LEDGF confirm inactive
O=S(=O)(NCC1CCCO1)c1ccc(Cl)c2ccccc12 (configuration not stated)	none
Cc1cc(C)nc(NN2C(=O)/C(=C/c3ccc(O)cc3)SC2=S)n1	none (no result: MBD2 DNA inh, UHRF1 binding, LEDGF integ inh, proKLK7 act)
Cc1c(NC(=O)/C(C#N)=C/c2ccc(-c3cc(Cl)ccc3Cl)o2)c(=O)n(-c2ccccc2)n1C	none
Cc1ccc(OCC(=O)Nc2ccc(F)cc2)cc1C	LEDGF integ inh 20.2 | IN multimer up inactive | TR-FRET interf inactive | IN-LEDGF confirm inactive
COc1ccc(S(=O)(=O)Nc2ccccc2OC)cc1NC(=O)CC1CC2CCC1C2 (configuration not stated)	none
O=C(NNc1nc2cc3c(cc2s1)OCO3)c1cccc(F)c1	none
O=C(NCCc1c[nH]c2ccccc12)OCc1cn(Cc2c(F)cccc2F)nn1	none (no result: Neddyl block, Rin1-Abl PPI inh)
CCOc1ccc(CC(=O)N/N=C/c2cccnc2)cc1OCC	LEDGF integ inh 70 | IN multimer up inactive | TR-FRET interf inactive | IN-LEDGF confirm inactive
O=C(NCCOc1ccccc1)C(=O)c1c[nH]c2ccccc12	LEDGF integ inh 30 | IN multimer up inactive | TR-FRET interf inactive | IN-LEDGF confirm inactive
CN(C)C(=S)Nc1nc2ccccc2s1	LEDGF integ inh 17 | IN multimer up inactive | TR-FRET interf inactive | IN-LEDGF confirm inactive
O=[N+]([O-])c1cc(Br)c(O)c(C=Nc2ccc(N3CCOCC3)cc2)c1	LEDGF integ inh 26 | IN multimer up 8.9 | TR-FRET interf inactive | IN-LEDGF confirm 15
Cc1ccc(Cl)cc1-c1ccc(C=Nc2ccc(N3CCOCC3)cc2)o1	LEDGF integ inh 27.8 | IN multimer up inactive | TR-FRET interf inactive | IN-LEDGF confirm inactive
Cc1c2ccccc2nc2c(F)c(NC(C)C)c(F)c(F)c12	LEDGF integ inh 13 | IN multimer up inactive | TR-FRET interf inactive | IN-LEDGF confirm inactive
CC(C)(O)CNC(=O)C(Cc1ccccc1)N1C(=O)c2ccccc2C1=O (configuration not stated)	LEDGF integ inh 77 | IN multimer up inactive | TR-FRET interf inactive | IN-LEDGF confirm inactive
COc1cccc(-n2c(N)cc(=O)nc2SCC(=O)N2CCN(c3ccccc3)CC2)c1	none
Cc1[nH]c2ccccc2c1/C=N/Nc1nncn1N	LEDGF integ inh 74 | IN multimer up inactive | TR-FRET interf inactive | IN-LEDGF confirm inactive
COc1cc(CC(=O)NNC(=O)c2cc(C)oc2C)cc(OC)c1OC	none
CC(=O)NC(c1ccc(C)cc1)c1cc([N+](=O)[O-])c2cccnc2c1O (configuration not stated)	none
COc1ccc(OC)c(C2C(C#N)=C(N)Oc3cc(N)ccc32)c1 (configuration not stated)	LEDGF integ inh 14 | IN multimer up inactive | TR-FRET interf inactive | IN-LEDGF confirm inactive
Cc1nnc(N/N=C/c2cccc(OCc3ccc(Cl)c(Cl)c3)c2)n1N	LEDGF integ inh 57 | IN multimer up inactive | TR-FRET interf inactive | IN-LEDGF confirm inactive
COc1ccc(C(=O)C(Sc2nnc(C)c(=O)[nH]2)c2ccc(OC)cc2)cc1 (configuration not stated)	none
CCOC(=O)C1=C(C)NC(=O)CC1c1cc2c(cc1[N+](=O)[O-])OCO2 (configuration not stated)	LEDGF integ inh 22 | IN multimer up inactive | TR-FRET interf inactive | IN-LEDGF confirm inactive

Bioassay records: PubChem, several laboratories
